Assay results from PubChem BioAssay AID1117319 (Southern Research Institute, 2015).
Values joined by “and” are separate entries in the source; they are usually repeats but may differ in a detail not shown here. Equal values may be shown once. Among all 260,000 compounds or so, about 1,500 (0.58%) were called active. Roughly 5% stayed inconclusive and do not appear here.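 Rule for the calls: active = inhibition above a set limit at one or more doses, reproduced on every date tested; inconclusive = results disagree between test dates, or hit never tested in dose response; inactive = the rest.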 Not all results are given here. Potency and affinity values are given separately.

Molecular target: Virion infectivity factor (Human immunodeficiency virus type 1 group M subtype B (isolate BH10)) + Virion infectivity factor (Human immunodeficiency virus type 1 group M subtype B (isolate BRU/LAI)) + Virion infectivity factor (Human immunodeficiency virus type 1 group M subtype B (isolate PCV12)) + Virion infectivity factor (Human immunodeficiency virus type 1 group M subtype B (isolate HXB2)) + DNA dC->dU-editing enzyme APOBEC-3G (Homo sapiens) (UniProt P69720+P69721+P69722+P69723+Q9HC16)
Experiment: inhibitors of Vif binding to APOBEC3G peptide, primary screen, biochemical, TR-FRET, GST-Vif 1-94, biotin-A3G peptide, dose response retest (AID 1117319);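 note: Vif residues 1-94 fused to GST binding biotinylated APOBEC3G peptide 110-148; 0% = full assay without inhibitor and 100% = GST in place of GST-Vif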
Settings: stronger effect = higher value

inhibition, inactive:
O=C(CSc1nnc(CCCO)n1-c1ccccc1)Nc1nccs1 -0.69%
CCOc1cc(CNCCO)cc(Br)c1OCc1ccc(Cl)cc1 -0.39%
Nc1cc(=O)nc(SCC(=O)Nc2ccccc2Cl)n1-c1ccccc1 -1.2%
Cc1ncsc1CCSc1nc2ccccc2c(=O)n1C -1.02%
COc1cc(OC)cc(C(=O)Nc2cccnc2)c1 7.36%
COc1ccc(S(=O)CC(=O)Nc2ccccc2Cl)cc1 (stereo unspecified) -2.59%
CCN(CC)c1ccc(C=Nc2ccc(C#N)cc2)c(O)c1 -0.77%
CCN(CC)c1ccc(C=Nc2cc(C)cc(C)c2)c(O)c1 9.03%
CCN(CC)c1ccc(C=Nc2ccccc2)c(O)c1 29.3%
CCN(CC)c1ccc(C=Nc2ccccc2C)c(O)c1 -5.2%
COc1nnc(-c2ccc(C)c(S(=O)(=O)NC(C)C)c2)c2ccccc12 -9.93%
COc1ccc(C2=NC(CO)(CO)CO2)cc1 -8.98%
O=C(Nc1ccc(S(=O)(=O)N2CCCC2)cc1)c1cc(=O)c2ccccc2o1 -4.62%
CN(C)CC(=O)N1c2ccccc2Sc2ccc(Cl)cc21 3.03%
O=C(CN1CCCc2ccccc21)NCCc1ccc(Cl)cc1 32.1%
COc1ccc(CCNC(=O)CN2CCOc3ccccc32)cc1OC 2.79%
NC1=CC(=O)C(=O)c2ccccc21 6.05%
O=C1C=C(Nc2ccccc2)c2ccccc2C1=O 2.25%
COc1cc(-c2nnc(NC(=O)CS(=O)(=O)c3ccc(C)cc3)o2)cc(OC)c1OC -0.69%
COc1cc(NC(=O)CS(=O)(=O)c2ccccc2)cc(OC)c1OC -4.34%
O=[N+]([O-])c1cccnc1N1CCN(c2ccc(F)cc2)CC1 -1.42%
COCCCC1CCN(Cc2cn[nH]c2-c2cc(OC)c(OC)c(OC)c2)CC1 -14.3%
CSc1ccc(/C=N/Nc2ccc(Cl)c(C(=O)O)c2)cc1 14.3%
COC(=O)c1ccc(COc2ccccc2/C=N/Nc2cccc(C(=O)O)c2)cc1 9.8%
O=C(O)c1cccc(N/N=C/c2ccc(-c3ccccc3)cc2)c1 6.67%
O=C(O)c1cccc(N/N=C/c2ccc(OC(F)(F)F)cc2)c1 0.25%
CN(C)S(=O)(=O)N1CCc2ccccc21 28.1%
Cc1cc(OCCn2cnc3ccccc3c2=O)ccc1[N+](=O)[O-] 3.47%
O=S(=O)(N=C1C=CC(=NS(=O)(=O)c2ccccc2)c2ccccc21)c1ccccc1 14.1%
COc1ccc(S(=O)(=O)/N=C2/C=CC(=O)C(C)=C2C)cc1 9.79%
CCc1ccc(S(=O)(=O)ON2C(=O)c3ccccc3C2=O)cc1 5.83%
CCc1ccc(S(=O)(=O)/N=C2\C=C(NS(=O)(=O)c3ccccc3)C(=O)c3ccccc32)cc1 16%
Cc1ccc(CNC(=O)CSc2nc(N3CCCCC3)nc(N3CCCCC3)n2)cc1 4.78%
COc1ccc(Nc2nc(OC)nc(N3CCOCC3)n2)cc1 -3.38%
CC1=C(C(=O)OC2CCCCC2)C(c2cccs2)n2c(nc3ccccc32)N1 (stereo unspecified) -7.41%
CN1CCc2cc3c(c4c2[C@H]1[C@H](O)c1ccccc1-4)OCO3 9.65%
CN1CCc2ccccc2C1C1CCNCC1 (stereo unspecified) 25.2%
CCN(CC)CCn1c2c(c(SCC(=O)NCc3ccccc3)nc1=O)CCCC2 6.08%
O=C(NCCCN1CCN(CCCNC(=O)c2cccc([N+](=O)[O-])c2)CC1)c1cccc([N+](=O)[O-])c1 1.34%
Cc1nn(C)cc1/C=N/NC(=S)Nc1ccccc1 0.96%
C/C(N)=C(/C#N)C(=O)CSc1n[nH]c(-c2ccccc2Br)n1 10.4% and -7.5%
CCOC(=O)c1ccccc1NC(=O)[C@@H]1CCCN1C(=O)OC(C)(C)C 3.12%
CCN1C(=O)c2ccc(C(=O)NCc3ccc4c(c3)OCO4)cc2C1=O -10.4%
Cc1cc(C(F)(F)F)n2ncc(C(=O)O)c2n1 -3.78%
Cc1cc(C(F)(F)F)n2nc(C)c(-c3ccc(Cl)cc3)c2n1 -0.47%
CC(C)(C)C1=NN=C2c3ccccc3C(=O)C21 (stereo unspecified) 6.1%
COCOCCn1cc(CN2CCS(=O)(=O)N(Cc3ccc(-c4ccc(Cl)cc4)cc3)C(C)C2=O)nn1 (stereo unspecified) 1.6%
CCOC(=O)c1cc(C)n(-c2c(C)n(C)n(-c3ccccc3)c2=O)c1C 2.99%
Cc1cc(C(=O)CC#N)c(C)n1-c1c(C)n(C)n(-c2ccccc2)c1=O 3.73%
Cc1onc(-c2ccccc2Cl)c1C(=O)O/N=C(\N)c1ccccc1 -3.35%
COc1ccc2c(=O)c3c(=O)n(Cc4ccco4)c(-c4ccc(C)cc4)nc3oc2c1 -32.5%
COc1ccc2c(=O)c3c(=O)n(Cc4ccco4)c(-c4ccccc4)nc3oc2c1 -5.44%
COc1ccc2c(=O)c3c(=O)n(Cc4ccco4)c(C(C)C)nc3oc2c1 -5.33%
COc1ccc2c(=O)c3c(=O)n(Cc4ccco4)c(-c4ccco4)nc3oc2c1 6.47%
O=C(O)CCS(=O)(=O)Cc1ccccc1Cl 3.96%
CC(C)OC(=O)C1C(=O)CC(C)(O)C(C(=O)OC(C)C)C1c1ccccc1 (stereo unspecified) -5.49%
O=C(N/N=C/c1c[nH]c2ccccc12)c1ccc([N+](=O)[O-])cc1Cl 2.78%
CCCCC(=O)NC(=S)Nc1ccccc1N1CCCCC1 1.96%
Cc1nc(SCC(=O)c2ccc(F)c(F)c2)[nH]c(=O)c1Oc1ccc(F)cc1 -1.47%
Cc1cc(N2C(=O)C(O)=C(C(=O)c3ccco3)C2c2ccc(O)cc2)no1 (stereo unspecified) -5.88%
COc1cc(C2C(C(=O)c3ccc(C)o3)=C(O)C(=O)N2c2cc(C)on2)cc(Br)c1O (stereo unspecified) 19.3%
